One test has as its system Klebsiella pneumoniae. As to conditions: Concentration 32 ug.mL-1; ASSAY_TEST Inhibition of Bacterial Growth; detection method Absorption (OD600); MEDIA CAMHB; plate type 384well; NBS; CORNING #3640; time 18 hr.
In the next test the test system is Candida albicans. As to conditions: 32 ug/mL.
The subject of another test is Cryptococcus neoformans. As to conditions: Concentration 32 ug.mL-1; ASSAY_TEST Inhibition of Fungal Growth; detection method Resazurin; Absorption (OD600-OD570); plate type 384well; NBS; CORNING #3640. A general note: Resazurin is reduced to fluorescent resorufin, in cell work by metabolically active cells.

Potency and affinity values are given separately.

As to `COC(=O)c1ccc(C(=O)Nc2cc(C(=O)Nc3cc(C(=O)NCCN4CCOCC4)n(C)c3)n(C)c2)cc1.O=C(O)C(F)(F)F`, the results for the Inhibition in the test on Klebsiella pneumoniae, in the test with Candida albicans and with Cryptococcus neoformans were 8.44%, 7.27% and -98.27%, respectively.

In the case of `CN(C)CCCNC(=O)c1cc(NC(=O)c2cc(NC(=O)c3cc(NC(=N)c4ccccc4)cn3C)cn2C)cn1C.O=C(O)C(F)(F)F.O=C(O)C(F)(F)F`, the Inhibition with Klebsiella pneumoniae was 1.31%; in the test with Candida albicans, 0.01%; with Cryptococcus neoformans, -106.51%.

With `CC(C)CCc1sc(NC(=O)c2cc(NC(=O)c3cc(NC(=O)c4ccc(C(=O)O)cc4)cn3C)cn2C)nc1C(=O)NCCCN(C)C.O=C(O)C(F)(F)F`, the Inhibition in the test with Klebsiella pneumoniae was -0.94%; in the test on Candida albicans, 8.07%; with Cryptococcus neoformans, -119.21%.

Consider `Cc1ncc(CNc2ccc(Cl)cc2)c(N)n1`, for which the Inhibition is 5.04% in the test with Klebsiella pneumoniae, -0.54% in the test with Candida albicans and -54.67% in the test with Cryptococcus neoformans.

On to `CN(C)CCCNC(=O)c1cc(NC(=O)c2cc(NC(=O)c3ccc(C(=O)O)cc3)cn2C)cn1C.O=C(O)C(F)(F)F`, for which the Inhibition in the test on Klebsiella pneumoniae is 8.35%; with Candida albicans it was 15.6%; in the test with Cryptococcus neoformans, -106.52%.

Take `CN(C)CCCNC(=O)c1cc(NC(=O)c2cc(NC(=O)CCC(=O)O)cn2C)cn1C.O=C(O)C(F)(F)F`: the Inhibition in the test with Klebsiella pneumoniae is 6.24%; in the test on Candida albicans, 0.85%; in the test on Cryptococcus neoformans, -54.8%.

In the case of `COC(=O)CCC(=O)Nc1cc(C(=O)Nc2cc(C(=O)NCCCN(C)C)n(C)c2)n(C)c1.O=C(O)C(F)(F)F`, the Inhibition in the test on Klebsiella pneumoniae was -5.32%; in the test on Candida albicans, 0.6%; with Cryptococcus neoformans, -50.28%.

Regarding `Cc1ncc(CO)c(N)n1`, the Inhibition in the test with Klebsiella pneumoniae was -2.19%; in the test with Candida albicans, -0.12%; in the test with Cryptococcus neoformans, -45.32%.

Take `Cc1ncc(Cn2cc(CO)nn2)c(N)n1`: the figures for the Inhibition in the test on Klebsiella pneumoniae, with Candida albicans and in the test with Cryptococcus neoformans were -6.43%, 1.92% and -37.01%, respectively.

On to `COC(=O)CCC(=O)Nc1cc(C(=O)Nc2cc(C(=O)NCCN3CCOCC3)n(C)c2)n(C)c1.O=C(O)C(F)(F)F`, for which the Inhibition in the test on Klebsiella pneumoniae is 8.45%; with Candida albicans, 1.41%; with Cryptococcus neoformans it was -63.38%.

With `COc1cccc(/C=C/c2ccc(C(=O)Nc3cc(C(=O)Nc4cc(C(=O)NCCN(C)C)n(C)c4)n(C)c3)cc2)c1.O=C(O)C(F)(F)F`, the Inhibition in the test with Klebsiella pneumoniae was determined as 26.76%; in the test on Candida albicans, 28.1%; in the test on Cryptococcus neoformans it was 101.07%.

As for `CC(C)CCc1sc(NC(=O)c2cc(NC(=O)c3ccc(/C=C/c4cc5ccccc5nc4On4nnc5ccccc54)cc3)cn2C)nc1C(=O)NCCN1CCOCC1.O=C(O)C(F)(F)F`, the results for the Inhibition in the test on Klebsiella pneumoniae, in the test on Candida albicans and with Cryptococcus neoformans were -11.86%, 12.3% and 0.39%, respectively.

`Cc1ncc(Cn2cc(CCCO)nn2)c(N)n1`: the Inhibition in the test with Klebsiella pneumoniae is -1.34%; with Candida albicans, 0.26%; in the test with Cryptococcus neoformans it was -29.76%.

Consider `CC(C)CCc1sc(N)nc1C(=O)Nc1cc(C(=O)Nc2cc(C(=O)NCCN3CCOCC3)n(C)c2)n(C)c1.O=C(O)C(F)(F)F`, for which the values for the Inhibition with Klebsiella pneumoniae, with Candida albicans and in the test on Cryptococcus neoformans were 5.14%, 4.42% and -77.2%, respectively.

For the compound `Cc1ccc(S(=O)(=O)NCCc2cn(Cc3cnc(C)nc3N)nn2)cc1`, the Inhibition with Klebsiella pneumoniae was 1.07%; in the test with Candida albicans it was 3.05%; in the test with Cryptococcus neoformans, -48.53%.

Take `CC(C)c1sc(NC(=O)c2cc(NC(=O)c3cc(NC(=O)c4cnc(Cl)c(Cl)c4)cn3C)cn2C)nc1C(=O)NCCCN(C)C.O=C(O)C(F)(F)F`: the Inhibition is -2.83% with Klebsiella pneumoniae, 7.37% in the test with Candida albicans and 12.34% with Cryptococcus neoformans.

Regarding `CCOC(=O)c1cc(NC(=O)c2cc(NC(=O)c3nc(N)sc3CCC(C)C)cn2C)cn1C`, the values for the Inhibition in the test on Klebsiella pneumoniae, in the test on Candida albicans and with Cryptococcus neoformans were 9.93%, 2.98% and -84.96%, respectively.

Regarding `Cc1ncc(Cn2cc(CC(N)C(=O)O)nn2)c(N)n1.Cl` (stereo not given), the Inhibition in the test on Klebsiella pneumoniae is -13.87%; with Candida albicans, 2.15%; in the test on Cryptococcus neoformans it was -37.7%.

Turning to `COc1cccc(C(=N)Nc2cc(C(=O)Nc3cc(C(=O)NCCC(=N)N)n(C)c3)n(C)c2)c1.O=C(O)C(F)(F)F.O=C(O)C(F)(F)F`, the figures for the Inhibition with Klebsiella pneumoniae, in the test with Candida albicans and in the test with Cryptococcus neoformans were 100.7%, 39.3% and 101.54%, respectively.

With `Cc1ncc(Cn2cc(CCC(=O)O)nn2)c(N)n1.O=C(O)C(F)(F)F`, the Inhibition is -1.46% in the test on Klebsiella pneumoniae, 2.33% with Candida albicans and -50.97% in the test with Cryptococcus neoformans.

Regarding `CCOC(=O)c1cc(NC(=O)c2cc(NC(=O)c3sc(N)nc3C(F)(F)F)cn2C)cn1C`, the figures for the Inhibition in the test on Klebsiella pneumoniae, in the test with Candida albicans and in the test with Cryptococcus neoformans were 7.86%, 4.58% and -88.19%, respectively.

As to `CC(=O)N(C(C)=O)c1cc(C(=O)Nc2cc(C(=O)NCCC(=N)N)n(C)c2)n(C)c1.O=C(O)C(F)(F)F`, the results for the Inhibition in the test with Klebsiella pneumoniae, with Candida albicans and in the test on Cryptococcus neoformans were 5.82%, 3.85% and 87.54%, respectively.

As to `COc1cccc(C(=O)Nc2cc(C(=O)Nc3cc(C(=O)Nc4cn(CCCN(C)C)cn4)n(C)c3)n(C)c2)c1.O=C(O)C(F)(F)F`, the figures for the Inhibition in the test on Klebsiella pneumoniae, with Candida albicans and in the test on Cryptococcus neoformans were 3.02%, 3.2% and -93.96%, respectively.

Turning to `Cn1cc(NC(=O)c2cc(NC(=O)c3cc(NC(=O)c4ccc(Cl)cc4Cl)cn3C)cn2C)cc1C(=O)NCCN1CCOCC1.O=C(O)C(F)(F)F`, the Inhibition with Klebsiella pneumoniae was found to be 11.99%; in the test on Candida albicans it was 9.71%; with Cryptococcus neoformans, 9.62%.

As to `CC(C)n1cc(NC(=O)c2cc(NC(=O)c3cc(NC=O)cn3C(C)C)cn2C)cc1C(=O)NCCCN(C)C.O=C(O)C(F)(F)F`, the Inhibition in the test with Klebsiella pneumoniae was 2.64%; in the test on Candida albicans, -1.38%; in the test on Cryptococcus neoformans, -103.79%.

Consider `CC(C)c1sc(N)nc1C(=O)Nc1cc(C(=O)Nc2cc(C(=O)NCCN3CCOCC3)n(C)c2)n(C)c1.O=C(O)C(F)(F)F`, for which the Inhibition in the test with Klebsiella pneumoniae is -2.63%; in the test on Candida albicans, 3.25%; in the test with Cryptococcus neoformans it was -112.04%.

For `Cc1ncc(CNc2ccc(F)cc2)c(N)n1`, the Inhibition is 12.64% in the test with Klebsiella pneumoniae, 4.55% in the test with Candida albicans and -57.63% in the test on Cryptococcus neoformans.

`CCOC(=O)c1cc(NC(=O)c2cc(NC(=O)c3nc(N)sc3C(C)C)cn2C)cn1C`: the Inhibition with Klebsiella pneumoniae is 11.43%; in the test on Candida albicans, 4.33%; with Cryptococcus neoformans, -54.98%.

Take `CN(C)CCCNC(=O)c1cc(NC(=O)c2cc(NC(=O)c3cc4ccccc4cn3)cn2C)cn1C.O=C(O)C(F)(F)F`: the Inhibition is 12.4% in the test on Klebsiella pneumoniae, 3.58% with Candida albicans and -81.77% in the test on Cryptococcus neoformans.

Turning to `Cc1ncc(CNc2ccc(C(C)(C)C)cc2)c(N)n1`, the values for the Inhibition with Klebsiella pneumoniae, in the test with Candida albicans and with Cryptococcus neoformans were 2.67%, -0.83% and -46.61%, respectively.

A word on the Inhibition: it is the change of the read-out against control, counted positive when it falls.

For the origin of these results see ChEMBL document CHEMBL4513139, “CO-ADD screening of University of Strathclyde (UK) compounds”.
